Experimental data from PubChem BioAssay.
Active and inactive are the calls of the source. Unless noted, how the calls were made is not given here.

Assays:
[1] = resazurin metabolic signal in HepG2 cells – cell-based, resazurin fluorescence, 24 h, PK04 Diversity Set, profiling panel (AID 1172); settings: HepG2 viability, higher = more signal
[2] = budding yeast growth changes without added modifier – OD600, strain BY4716, 24 h, basal condition, primary screen (AID 1173); settings: S. cerevisiae BY4716 growth, OD600, 24 h; higher = more signal, called active from +8 up or from −8 down
[3] = viability profiling in MM1S myeloma cells – cell-based, resazurin fluorescence, basal, 24 h, PK04 Diversity Set, profiling panel (AID 1174); settings: higher = more signal, called active from +8 up or from −8 down;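 further: MM1S multiple myeloma cell line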
[4] = target: Dihydroorotate dehydrogenase (quinone), mitochondrial (Plasmodium falciparum (isolate 3D7)) (UniProt Q08210); assay: inhibition of P. falciparum DHODH – biochemical, C-terminal His tag, absorbance 600 nm, primary screen (AID 1175); settings: PfDHODH enzyme, DCIP absorbance 600 nm; higher = more signal, called active from +8 up or from −8 down;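 further: recombinant parasite enzyme with a five histidine tag at its C terminus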
[5] = inhibition of PAO1 biofilm formation – strain PAO1, LB-PBS medium, absorbance 600 nm, primary screen (AID 1176); settings: P. aeruginosa PAO1 growth/biofilm, A600, 12 h; higher = more signal
[6] = growth modulation of vineyard yeast isolate – strain RM11-1a, OD600, basal, 24 h, primary screen (AID 1177);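 further: cultures grown under basal conditions with no added stressor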; settings: S. cerevisiae RM11-1a growth, OD600, 24 h; higher = more signal, called active from +8 up or from −8 down
[7] = growth of efflux-deficient E. coli DRC39 – strain DRC39, OD650, 24 h, E. coli filamentation inducers, primary screen (AID 1178);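 further: growth measured as culture turbidity by optical density at 650 nm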; settings: E. coli DRC39 acrAB, higher = more signal, called active from +8 up or from −8 down
[8] = growth of efflux-deficient E. coli DRC39 – strain DRC39, OD650, 48 h, E. coli filamentation inducers, primary screen (AID 1179);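 further: screen aims at cell division blockers that make cells filament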; settings: E. coli DRC39 delta-acrAB growth, higher = more signal, called active from +8 up or from −8 down
[9] = viability profiling in RPMI8226 myeloma cells – cell-based, resazurin fluorescence, basal, 24 h, PK04 Diversity Set, profiling panel (AID 1180); settings: higher = more signal;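 further: RPMI8826 multiple myeloma cell line at 5000 cells per well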
[10] = target: E3 ubiquitin-protein ligase XIAP (Homo sapiens) (UniProt P98170); assay: small molecules binding XIAP protein – biophysical, small-molecule microarray, fluorescence 635 nm, primary screen (AID 1181); settings: higher = more signal;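 further: score merges 667 nm emission and signal to noise over triplicate slides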
[11] = test system: XIP peptide (Xip251-270) binding; assay: XIP fragment 251-270 binding compounds – biochemical, small-molecule microarray, fluorescence 635/667 nm, 0.1 µg/mL protein, primary screen (AID 1182); settings: fluorescent protein binding, 635 nm, higher = more signal, called active from +8 up or from −8 down
XIP peptide (Xip251-270) = assay: compounds binding XIP fragment 251-270 – biochemical, small-molecule microarray, fluorescence 635/667 nm, 0.5 µg/mL protein, primary screen (AID 1183); settings: fluorescence 635 nm, higher = more signal
[12] = blood-stage malaria parasite viability loss – strain 3D7, DAPI fluorescence, 100 nL, primary screen (AID 1184);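 further: parasites grown inside human red blood cells in medium with human serum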; settings: P. falciparum 3D7 growth, 3 d, higher = more signal
[13] = target: Homeobox protein Hox-A13 (Mus musculus) (UniProt Q62424); assay: disruptors of Hoxa13 oligonucleotide interaction – biochemical, fluorescence polarization, labeled oligonucleotide, primary screen (AID 1185); settings: Hoxa13:DNA binding, 15 min, higher = more signal, called active from +8 up or from −8 down
[14] = blockers of DNA damage checkpoint Chk1 activation – imaging, HeLa, hydroxyurea, phospho-Chk1 antibody, percent positive cells, primary screen (AID 1186); settings: hydroxyurea-induced phospho-Chk1 immunofluorescence imaging, higher = more signal
[15] = blockers of DNA damage checkpoint Chk1 activation – imaging, HeLa, hydroxyurea, phospho-Chk1 nuclear intensity, primary screen (AID 1187); settings: hydroxyurea-induced phospho-Chk1 immunofluorescence imaging, higher = more signal

Chain of E3 ubiquitin-protein ligase XIAP (Homo sapiens) (P98170 whole entry, looked up, the tested form may be a part): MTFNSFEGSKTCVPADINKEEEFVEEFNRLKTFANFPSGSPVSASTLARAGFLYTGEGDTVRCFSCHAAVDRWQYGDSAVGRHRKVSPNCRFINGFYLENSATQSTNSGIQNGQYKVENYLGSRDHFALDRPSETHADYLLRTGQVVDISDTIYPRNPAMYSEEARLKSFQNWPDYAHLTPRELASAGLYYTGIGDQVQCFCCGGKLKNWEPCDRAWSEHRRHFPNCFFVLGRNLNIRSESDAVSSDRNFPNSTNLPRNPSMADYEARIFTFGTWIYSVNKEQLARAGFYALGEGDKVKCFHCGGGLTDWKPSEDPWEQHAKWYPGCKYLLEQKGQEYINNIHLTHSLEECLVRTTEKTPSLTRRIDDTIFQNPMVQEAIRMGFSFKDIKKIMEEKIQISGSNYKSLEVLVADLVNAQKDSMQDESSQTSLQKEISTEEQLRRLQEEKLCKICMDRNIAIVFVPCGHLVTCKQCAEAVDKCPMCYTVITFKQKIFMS
Chain of Homeobox protein Hox-A13 (Mus musculus) (Q62424 whole entry, looked up): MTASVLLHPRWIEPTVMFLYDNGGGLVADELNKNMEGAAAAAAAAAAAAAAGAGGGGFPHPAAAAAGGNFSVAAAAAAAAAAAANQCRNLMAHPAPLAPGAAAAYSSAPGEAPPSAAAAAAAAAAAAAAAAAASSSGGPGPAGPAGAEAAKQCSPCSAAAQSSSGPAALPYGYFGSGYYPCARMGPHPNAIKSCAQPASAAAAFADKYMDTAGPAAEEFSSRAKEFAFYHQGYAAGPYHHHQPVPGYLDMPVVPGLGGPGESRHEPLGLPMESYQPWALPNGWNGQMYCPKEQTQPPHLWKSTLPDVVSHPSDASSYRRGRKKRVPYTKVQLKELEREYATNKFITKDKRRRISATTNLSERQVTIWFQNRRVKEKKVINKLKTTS
Chain of Dihydroorotate dehydrogenase (quinone), mitochondrial (Plasmodium falciparum (isolate 3D7)) (Q08210 whole entry, looked up): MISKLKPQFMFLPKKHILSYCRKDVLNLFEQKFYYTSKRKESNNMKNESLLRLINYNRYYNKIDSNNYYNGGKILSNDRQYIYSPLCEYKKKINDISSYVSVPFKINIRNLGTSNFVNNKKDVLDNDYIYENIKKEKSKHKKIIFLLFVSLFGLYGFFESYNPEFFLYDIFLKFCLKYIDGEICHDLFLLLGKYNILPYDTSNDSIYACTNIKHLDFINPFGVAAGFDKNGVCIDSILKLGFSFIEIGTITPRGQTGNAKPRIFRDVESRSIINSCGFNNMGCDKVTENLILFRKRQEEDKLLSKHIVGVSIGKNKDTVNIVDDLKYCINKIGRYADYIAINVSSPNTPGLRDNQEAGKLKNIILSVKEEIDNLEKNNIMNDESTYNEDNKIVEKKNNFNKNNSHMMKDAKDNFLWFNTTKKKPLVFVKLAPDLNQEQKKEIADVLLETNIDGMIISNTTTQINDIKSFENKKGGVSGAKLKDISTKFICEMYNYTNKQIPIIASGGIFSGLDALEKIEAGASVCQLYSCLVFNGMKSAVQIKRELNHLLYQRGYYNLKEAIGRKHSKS

Row | SMILES | z-score [1] | z-score [2] | z-score [3] | composite z-score [4] | z-score [5] | z-score [6] | z-score [7] | z-score [8] | z-score [9] | composite z-score [10] | composite z-score [11] | composite z-score (XIP peptide (Xip251-270)) | z-score [12] | z-score [13] | z-score [14] | z-score [15]
1 | C=C[C@H](OC)[C@@H](OC(=O)Nc1ccc(SC)cc1)c1ccc(OCCO)cc1 | -0.237 | -1.95 (inactive) | -0.895 (inactive) | -1.02 (inactive) | 0.662 (inactive) | 0.39 (inactive) | 0.0364 (inactive) | 0.0255 (inactive) | -0.204 | -0.0559 | 0.591 (inactive) | -0.0661 | 0.194 | -5.62 (inactive) | 0.259 (inactive) | 0.654 (inactive)
2 | O=C1OCCC/C=C\[C@H]2OC34C=CCN(CCN5CCOCC5)C(=O)[C@H]3N(CCO)C(=O)[C@@H]4C12 (some centres undefined) | -0.881 | 0.0436 (inactive) | -0.562 (inactive) | 0.71 (inactive) | -0.317 (inactive) | 1.05 (inactive) | -1.12 (inactive) | -1.09 (inactive) | -0.654 | 0.685 | 0.489 (inactive) | -0.979 | -1.22 | -5.83 (inactive) | -0.225 (inactive) | 0.264 (inactive)
3 | [N-]=[N+]=Nc1ccccc1C[C@]1(C(=O)N2CCCCC2)N=C(c2ccc(OCCCO)cc2)O[C@H]1c1ccccc1N=[N+]=[N-] | -0.776 | -0.254 (inactive) | -3.52 (inactive) | 0.584 (inactive) | 1.07 (inactive) | 0.975 (inactive) | -0.125 (inactive) | -0.319 (inactive) | -4.29 | 0.0727 | 1.01 (inactive) | 0.659 | -2.34 | -1.63 (inactive) | -0.0268 (inactive) | 0.205 (inactive)
4 | COc1ccc([Si](C)(C)[C@@H]2[C@@H](CCO)O[C@]3(C(=O)N(Cc4cccc(N5CCCCC5=O)c4)c4ccccc43)[C@H]2C)cc1 | -0.994 | 0.697 (inactive) | -1.93 (inactive) | -1.75 (inactive) | 0.225 (inactive) | 5.19 (inactive) | 0.318 (inactive) | 0.244 (inactive) | -0.439 | 0.0623 | 0.278 (inactive) | 0.648 | -2.82 | -5.08 (inactive) | -0.405 (inactive) | -0.474 (inactive)
5 | C=CCC(OC(C)=O)[C@@H]1[C@@H](N(Cc2ccc(-c3cccc(C(F)(F)F)c3)o2)C(=O)c2ccc(C)cc2)c2cc(OCCCO)ccc2N1C(=O)c1ccc2ccccc2n1 (some centres undefined) | 0.347 | -0.304 (inactive) | 0.0003 (inactive) | -1.35 (inactive) | -0.325 (inactive) | -0.0057 (inactive) | -0.379 (inactive) | 0.317 (inactive) | -0.37 | 0.265 | -0.0348 (inactive) | -0.789 | -0.537 | -0.918 (inactive) | -0.51 (inactive) | -0.703 (inactive)
6 | CC(C)N1C(=O)c2ccccc2[C@](C)(C(=O)NCCCN(C)C)[C@@H]1c1ccc(CO)cc1 | 0.257 | -0.919 (inactive) | 0.627 (inactive) | 0.0044 (inactive) | -0.522 (inactive) | -0.283 (inactive) | 0.0957 (inactive) | -0.429 (inactive) | 0.842 | 0.0871 | 0.289 (inactive) | 0.431 | 0.191 | -1.73 (inactive) | 0.0165 (inactive) | 0.149 (inactive)
7 | C[C@]1(C(=O)NCC(F)(F)F)c2ccccc2C(=O)N(Cc2cc(F)cc(C(F)(F)F)c2)[C@H]1c1ccc(CO)cc1 | 0.378 | -0.459 (inactive) | -0.191 (inactive) | -0.191 (inactive) | 1.32 (inactive) | -0.401 (inactive) | -0.0567 (inactive) | -0.376 (inactive) | 0.532 | -0.0884 | 0.362 (inactive) | 0.473 | -1.31 | -3.68 (inactive) | 0.305 (inactive) | 0.388 (inactive)
8 | Cc1ccc(S(=O)(=O)N2CC(C(=O)O)=CCC2c2ccccc2)cc1 (centres undefined) | -1.31 | 0.558 (inactive) | -2.27 (inactive) | 0.154 (inactive) | 0.12 (inactive) | 0.437 (inactive) | -1.28 (inactive) | -1.15 (inactive) | -0.931 | 0.155 | 0.624 (inactive) | 0.268 | -0.863 | -2.63 (inactive) | -0.557 (inactive) | -0.655 (inactive)
9 | CN(C)CCCN1C(=O)[C@@]2(c3ccc([N+](=O)[O-])cc3)CC(=O)N(C3CCCCC3)[C@@H]2c2ccc(CO)cc21 | 1.57 | -1.28 (inactive) | 1.11 (inactive) | -3.88 (inactive) | -0.6 (inactive) | -1.45 (inactive) | 0.244 (inactive) | 0.876 (inactive) | 1.12 | -0.0374 | -0.157 (inactive) | -0.0092 | 0.615 | -0.595 (inactive) | -0.659 (inactive) | -0.648 (inactive)
10 | C=CCNC(=O)[C@H]1[C@@H]2C(=O)O[C@@H](c3ccccc3)[C@@H](c3ccccc3)N2[C@@H](c2ccc(O)cc2)[C@]12C(=O)Nc1ccc(C#Cc3ccc(OC)cc3)cc12 | -1.56 | 0.885 (inactive) | -1.57 (inactive) | -27 (active) | 0.971 (inactive) | 1.14 (inactive) | 0.461 (inactive) | 0.0221 (inactive) | -3.24 | -0.0022 | 0.292 (inactive) | 0.779 | -0.785 | -1.91 (inactive) | 0.0407 (inactive) | 0.277 (inactive)
11 | CCOC(=O)C1=C[C@@H](C(C)(C)C)N(S(=O)(=O)c2ccc(C)cc2)[C@H]1c1ccc(Cl)c(Cl)c1 | -0.331 | 1.63 (inactive) | -1.01 (inactive) | 0.89 (inactive) | 0.546 (inactive) | 1.26 (inactive) | -0.723 (inactive) | -0.398 (inactive) | -2.92 | -0.0351 | -0.0073 (inactive) | 0.762 | -1.96 | -0.524 (inactive) | -0.0683 (inactive) | -0.633 (inactive)
12 | COc1ccc([Si](C)(C)[C@H]2[C@H](CC(=O)N3CCC[C@H]3CO)O[C@@]3(C(=O)N(c4ccccc4)c4ccccc43)[C@@H]2C)cc1 | 1.75 | -2.26 (inactive) | 1.55 (inactive) | 0.0873 (inactive) | 0.826 (inactive) | -1.81 (inactive) | 1.21 (inactive) | 1.49 (inactive) | 0.843 | -0.167 | 0.511 (inactive) | 0.531 | -0.887 | -3.87 (inactive) | -1.18 (inactive) | -0.219 (inactive)
13 | CC(C)(C)OC(=O)CC[C@@]1(C(=O)NCC(O)CO)N=C(c2ccc(OCCCO)cc2)O[C@@H]1c1ccccc1 (some centres undefined) | 0.38 | -0.205 (inactive) | -0.542 (inactive) | -0.73 (inactive) | 0.671 (inactive) | 0.0191 (inactive) | -0.529 (inactive) | 0.108 (inactive) | -0.397 | 0.0785 | 0.826 (inactive) | 0.942 | 0.649 | -4.48 (inactive) | 0.184 (inactive) | -0.14 (inactive)
14 | C=C(CCCC)C(=O)CC[C@H](OC(=O)c1ccccc1-c1ccccc1C(=O)O)c1ccc(CO)o1 | 0.985 | 0.671 (inactive) | 0.319 (inactive) | -0.72 (inactive) | 0.497 (inactive) | 0.996 (inactive) | -0.154 (inactive) | 0.16 (inactive) | 0.64 | -0.154 | 0.556 (inactive) | 0.582 | -0.714 | -6.05 (inactive) | -0.131 (inactive) | -0.23 (inactive)
